# Inconclusive results are not listed. The source made the active and inactive calls. Rule for the calls: active = hit-call score of the fitted dose curve at least 0.9, where 1 is the maximum; inconclusive = response in the unintended direction; inactive = score below 0.9.
# Experiments:
# [1] = ACEA_AR_agonist_AUC_viability: ACEA Biosciences xCELLigence Real-Time Cell Analysis on Androgen Receptor Agonism for Viability (AID 2283775);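 for AC50: viability read 80 hours after compound addition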
# Procedure, shortened: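 Viability endpoint from xCELLigence impedance in 22Rv1 prostate cells at 80 h. Eight-point series, 100 uM maximum final.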
# [2] = ACEA_AR_antagonist_AUC_viability: ACEA Biosciences xCELLigence Real-Time Cell Analysis on Androgen Receptor Antagonism for Viability (AID 2283776);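 note: 22Rv1 human prostate cancer cells growing on impedance electrode plates; area under impedance growth curve at 80 h after dosing as viability; hits lower the growth signal relative to DMSO meaning cytotoxicity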
# Procedure, shortened: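 Viability endpoint from label-free cell-index monitoring: 22Rv1 cultures treated with an eight-point 1:4 dilution series starting at 100 uM final, AUC at 80 h fitted against DMSO.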
# [3] = test system: zebrafish Estrogen Receptor (ESR2B), gene 317733; assay: ATG_zfER2b_XSP1: Attagene TRANS-FACTORIAL Multi-Species (XSP1) HepG2 Assay for zebrafish Estrogen Receptor (ESR2B) (AID 2283773)
# Procedure, shortened: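 Medium contained 3 nM 6-alpha-fluorotestosterone. Reporter mRNA induction by exogenous zebrafish ER2b-Gal4 chimera was read 24 h post-dose in transiently transfected HepG2 cells, using RT-PCR, fluorescent labelling, HpaI digestion and capillary electrophoresis.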
# [4] = test system: frog Estrogen Receptor (ESR2), gene 100174814; assay: ATG_frER2_XSP1: Attagene TRANS-FACTORIAL Multi-Species (XSP1) HepG2 Assay for frog Estrogen Receptor (ESR2) (AID 2283774)
# Procedure, shortened: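 Reporter mRNA from a multiplexed TRANS system, measured by RT-PCR with fluorescent labelling and capillary electrophoresis, 24 hours after chemical exposure. Human HepG2 liver cells carried exogenous frog ER-Gal4 chimera; medium included 3 nM 6-alpha-fluorotestosterone; increases versus DMSO analysed.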
# [5] = biological target: GAL4 Transcription Factor (Internal Marker), GAL4 (gene 855828) (UniProt P04386); assay: ATG_GAL4_XSP1: Attagene TRANS-FACTORIAL Multi-Species (XSP1) HepG2 Assay for GAL4 Transcription Factor (Internal Marker) (AID 2283789)
# Procedure, shortened: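 This background-control endpoint measures GAL4-driven reporter mRNA via RT-PCR and capillary electrophoresis of labelled fragments. Transiently transfected HepG2 cells were treated 24 h, with 3 nM 6-alpha-fluorotestosterone included, and gain-of-signal was fitted against DMSO.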
# [6] = ATG_M_19_XSP1: Attagene TRANS-FACTORIAL Multi-Species (XSP1) HepG2 Assay for M19 Transcription Factor (Internal Marker) (AID 2283798)
# Method: ATG_XSP1_multi-species_TRANS is a cell-based, multiplexed assay created by modifying the existing Attagene TRANS-FACTORIAL system to include a panel of nuclear receptors from some or all the following species: human (Homo sapiens), mouse (Mus musculus), frog (Xenopus laevis), zebrafish (Danio rerio), chicken (Gallus gallus), and turtle (Chrysemys picta). The ECOTOX-FACTORIAL format uses HepG2, a human liver cell line, with measurements taken at 24 hours after chemical dosing in a 24-well plate. Xsp1 included 3 nM 6-alpha-fluorotestosterone to partially stimulate the androgen receptor.ATG_M_19_XSP1 is one of 29 assay components measured or calculated from the ATG_XSP1_multi-species_TRANS assay. It is designed to make measurements of mRNA induction, a form of inducible reporter, as detected with fluorescence intensity signals by Reverse transcription polymerase chain reaction (RT-PCR) and Capillary electrophoresis technology.This assay endpoint, ATG_M_19_XSP1, was analyzed in the positive analysis fitting direction relative to DMSO as the negative control and baseline of activity. […] Furthermore, this assay endpoint can be referred to as a secondary readout, because this assay has produced multiple assay endpoints where this one serves a background control function. […]
# GAL4 Transcription Factor (Internal Marker), GAL4 (gene 855828), sequence (P04386 whole entry, looked up, the tested form may be a part): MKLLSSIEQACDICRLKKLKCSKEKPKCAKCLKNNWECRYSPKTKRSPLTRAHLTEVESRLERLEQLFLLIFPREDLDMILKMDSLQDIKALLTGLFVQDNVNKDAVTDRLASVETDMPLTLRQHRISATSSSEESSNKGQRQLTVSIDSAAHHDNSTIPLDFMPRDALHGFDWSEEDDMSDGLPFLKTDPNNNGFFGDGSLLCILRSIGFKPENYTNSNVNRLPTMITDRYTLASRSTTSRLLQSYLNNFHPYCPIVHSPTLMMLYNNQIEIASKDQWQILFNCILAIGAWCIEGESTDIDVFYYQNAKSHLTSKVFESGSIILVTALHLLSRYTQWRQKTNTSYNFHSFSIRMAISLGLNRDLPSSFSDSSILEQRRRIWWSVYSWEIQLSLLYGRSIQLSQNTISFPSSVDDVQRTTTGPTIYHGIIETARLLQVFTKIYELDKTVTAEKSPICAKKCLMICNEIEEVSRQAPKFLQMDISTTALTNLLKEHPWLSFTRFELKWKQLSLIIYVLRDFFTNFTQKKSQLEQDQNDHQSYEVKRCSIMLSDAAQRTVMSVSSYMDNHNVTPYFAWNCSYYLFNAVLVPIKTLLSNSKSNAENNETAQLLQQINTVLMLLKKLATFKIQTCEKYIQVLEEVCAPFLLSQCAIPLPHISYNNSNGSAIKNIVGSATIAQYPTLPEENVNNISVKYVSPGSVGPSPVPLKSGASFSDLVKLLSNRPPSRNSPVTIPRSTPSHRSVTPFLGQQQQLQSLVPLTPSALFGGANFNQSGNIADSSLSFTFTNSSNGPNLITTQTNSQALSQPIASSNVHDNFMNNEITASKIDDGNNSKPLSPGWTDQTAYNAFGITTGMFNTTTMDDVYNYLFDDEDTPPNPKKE
structure (smiles),measurement,setting,value
NS(=O)(=O)c1cc2c(cc1Cl)NCNS2(=O)=O,outcome,[1],inactive
same,outcome,[2],inactive
O=C(O)CCCCC(=O)O,AC50,[1],9.92 µM (active)
same,AC50,[2],3.82 µM (active)
CC1(C)CC(N=C=O)CC(C)(CN=C=O)C1 (stereo unspecified),AC50,[1],25.5 µM (active)
same,outcome,[2],inactive
Nc1ccc2c(c1)C(=O)c1ccccc1C2=O,outcome,[1],inactive
same,AC50,[2],14.1 µM (active)
CCc1c(C(=O)NN2CCCCC2)nn(-c2ccc(Cl)cc2Cl)c1-c1ccc(Br)cc1,AC50,[1],12.7 µM (active)
same,AC50,[2],10.8 µM (active)
Nc1ccc(S(=O)(=O)c2ccc(N)cc2)cc1,outcome,[1],inactive
NCC1(Cc2noc(=O)[nH]2)CCCCC1,outcome,[1],inactive
same,outcome,[2],inactive
O=C(OCCCCCOC(=O)c1ccccc1)c1ccccc1,AC50,[1],90.1 µM (active)
same,AC50,[2],77.9 µM (active)
CC(C)(C)c1cc(O)c(C(C)(C)C)cc1O,AC50,[3],186 µM (active)
same,outcome,[4],inactive
same,AC50,[1],66.3 µM (active)
same,outcome,[2],inactive
same,outcome,[5],inactive
same,outcome,[6],inactive
CC=Cc1ccc(O)c(OC)c1,AC50,[1],50 µM (active)
same,AC50,[2],19.3 µM (active)
CCCCCCCCCCCCCCCCCC(=O)O,outcome,[1],inactive
same,AC50,[2],25 µM (active)
c1cc(-c2ccncc2)ccn1,outcome,[1],inactive
same,outcome,[2],inactive
CC(C)c1ccc(C(=O)N=C(N)N)cc1S(C)(=O)=O,outcome,[1],inactive
same,outcome,[2],inactive
CCCCCCCCCCCCCO,outcome,[1],inactive
same,outcome,[2],inactive
Cc1ccc2ncccc2c1,outcome,[1],inactive
same,outcome,[2],inactive
C=CCc1ccc(O)c(OC)c1,outcome,[1],inactive
same,outcome,[2],inactive
CCCCCCCC=O,outcome,[1],inactive
same,outcome,[2],inactive
CCOC(=O)C(C)(C)Oc1ccc(Cl)cc1,outcome,[1],inactive
same,outcome,[2],inactive
CCCCCCCCCCCC(=O)OC,outcome,[1],inactive
same,outcome,[2],inactive
